{
  "source": "PubChem BioAssay (NCATS)",
  "note": "Records with an inconclusive call do not appear. Calls of active or inactive are those of the source. Calls follow the shape of the dose curve; as a rule, active = well fitted inhibition curve with a large enough effect; inconclusive = small, poorly fitted or top-dose-only effect; inactive = flat fitted curve, though single readings scatter. Potency is read from the fitted curve at half-maximal effect.",
  "data": [
    {"experiment": "BET inhibitor-based combinations targeting novel dependencies in MECOM-rearranged (r) AML: AML-191 cell line (AID 2202236; also: nearly all actives have a fitted effect of over 35% in size;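 as to viability (% of control): plate controls were vehicle wells for no effect and wells without cells for full effect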)", "conditions": "AML-191 viability, CellTiter-Glo luminescence, 48 h; series mostly up to 46 µM; viability (% of control): at the top concentration", "text": "Ecotropic viral insertion site 1 (EVI1) is located on chromosome 3q26.2 as part of the MECOM (MDS and EVI1 complex) locus. Under normal hematopoiesis, EVI1 is a regulator of hematopoietic stem cell maintenance and self-renewal and EVI1 levels decrease as the cells differentiate. In approximately 5-10% of de novo acute myeloid leukemia (AML) EVI1 is aberrantly expressed, including Chromosomal inv(3)(q21;q26.2) or t(3;3)(q21;q26.2) alterations (MECOM-r) that account for about 50% of AML with EVI1 overexpression 31. AMLs with high levels of EVI1 have a poor prognosis and an overall survival time averaging between 10-14 months. EVI1 overexpression confers resistance in leukemia cells, highlighting the need to develop new targeted therapies for EVI1 overexpressing AMLs.\nHere, we performed an unbiased chemical drug screening by evaluating the single agent activity of a collection of 2,480 oncology-focused, approved and investigational drugs (NCATS Mechanism Interrogation Plates, MIPE v5.0) against a panel of seven AML cell lines. These included four MECOM-r cell-lines (AML-191, AML-194, UCSD-AML1 and HNT-34) and three non-MECOM-r AMLs (MV4-11, OCI-AML3 and SET-2). Exploiting the mechanistic redundancy built in the library, we identified target-level sensitivities in MECOM-r AML cells and relative activity as compared to other AML subtypes.\nA collection of 2480 mechanistically annotated dugs (MIPE v5.0) was used to screen four 3q26.2 rearranged AML cell lines and three non-3q26.2 rearranged AML cell lines. This library purposely exploits redundancy by including multiple inhibitors of key onco-targets, while simultaneously encompassing mechanistic diversity, targeting more than 800 distinct mechanisms of action. Briefly, cells were seeded in 5 uL of growth media using a Multidrop Combi dispenser into 1536 well white polystyrene tissue culture treated plates (Corning) at a density of 500cells/well. For each cell-line, for each of the 2480 drugs in MIPE v5.0 library, an 11-point dose curve was generated via a 1536 pin-tool. Plates were incubated for 48 hr at standard incubator conditions, covered by a stainless steel gasketed lid to prevent evaporation. Cell viability was determined by luminescence based, Cell Titer Glo assay (Promega). In detail, 3 uL of Cell Titer Glo were added to each well and plates were incubated at room temperature for 15 min with a stainless-steel lid in place. Luminescence readings were taken using a Viewlux (PerkinElmer) with a 2 s exposure time per plate. Compound dose-response curves were normalized to DMSO and empty well controls on each plate. Quantitative drug activity data from dose-response curves was determined utilizing area Under the Curve (AUC) and Z-transformed AUC (Z-AUC, a mean-centering transformation applied to each individual cell-line screened).", "values": [
      {"molecule": "COc1cc(N2CCC(O)CC2)ccc1Nc1cc(Nc2ccccc2S(=O)(=O)C(C)C)c2cc[nH]c2n1", "Potency": "16.6 µM (active)"},
      {"molecule": "COc1c(C)c2c(c(O)c1C/C=C(\\C)CCC(=O)O)C(=O)OC2", "Potency": "1.05 µM (active)"},
      {"molecule": "CN[C@@H]1CN(c2ccc3c(=O)c(C(=O)O)cn(-c4nccs4)c3n2)C[C@@H]1OC", "Potency": "1.82 µM (active)"},
      {"molecule": "C[C@@H]1CN(c2c(F)c(N)c3c(=O)c(C(=O)O)cn(C4CC4)c3c2F)C[C@H](C)N1", "viability (% of control)": "96.1% (inactive)"},
      {"molecule": "Nc1ccccc1NC(=O)c1ccc(CNC(=O)OCc2cccnc2)cc1", "Potency": "2.63 µM (active)"},
      {"molecule": "NC(=O)c1ccc2nc(-c3ccc(Oc4ccc(Cl)cc4)cc3)[nH]c2c1", "viability (% of control)": "88.4% (inactive)"},
      {"molecule": "CNC(=O)c1cc(COc2nnc(Nc3ccc(Cl)cc3)c3ccoc23)ccn1", "viability (% of control)": "84.7% (inactive)"},
      {"molecule": "COC1CCC(C(=O)c2ccc3nc4c(cc3c2)CCCO4)CC1", "note": "(stereo not given)", "viability (% of control)": "92.8% (inactive)"},
      {"molecule": "CCN(CC)CCCC(C)Nc1c2ccc(Cl)cc2nc2ccc(OC)cc12", "note": "(stereo not given)", "Potency": "7.42 µM (active)"},
      {"molecule": "Cc1[nH]nc2ccc(-c3cncc(OC[C@@H](N)Cc4ccccc4)c3)cc12", "Potency": "0.833 µM (active)"},
      {"molecule": "Cn1cc(-c2ccc(S(=O)(=O)n3ccc(/C=C/C(=O)Nc4ccccc4N)c3)cc2)cn1", "Potency": "0.833 µM (active)"},
      {"molecule": "CN(C)CCN1C(=O)c2cccc3cc(N)cc(c23)C1=O", "Potency": "13.2 µM (active)"},
      {"molecule": "CCOC(=O)c1ccnc(CNCC(=O)N(CC)CCN(C)C)c1", "viability (% of control)": "97.1% (inactive)"},
      {"molecule": "COc1cc(/C=C(\\C#N)C(=O)Nc2nnc(C(F)(F)F)s2)ccc1OCc1ccc(C(F)(F)F)cc1C(F)(F)F", "viability (% of control)": "110% (inactive)"},
      {"molecule": "COCCOc1ccc2c(c1)ncn2-c1ccc2cccc(N3CCC(N)CC3)c2n1", "Potency": "2.09 µM (active)"},
      {"molecule": "O=C1CCCC2=C1C(c1[nH]ncc1Cl)N=C(Nc1nc3ccccc3o1)N2", "note": "(stereo not given)", "Potency": "16.6 µM (active)"},
      {"molecule": "CNC(=O)c1c(F)cccc1Nc1nc(Nc2cc3c(cc2OC)CCN3C(=O)CN(C)C)nc2[nH]ccc12", "Potency": "8.33 µM (active)"},
      {"molecule": "Nc1nccc(Oc2ccc(NC(=O)c3c[nH]cc(-c4ccc(F)cc4)c3=O)cc2F)c1Cl", "Potency": "9.34 µM (active)"},
      {"molecule": "CC(C)(C)c1cc(NC(=O)Nc2ccc(-c3cn4c(n3)sc3cc(OCCN5CCOCC5)ccc34)cc2)no1", "Potency": "4.68 µM (active)"},
      {"molecule": "C1=C/COCc2cc(ccc2OCCN2CCCC2)Nc2nccc(n2)-c2cccc(c2)COC/1", "Potency": "1.86 µM (active)"},
      {"molecule": "CC(O)c1cc(C(=O)N[C@@H](C)Cn2ccc(-c3ccc(C#N)c(Cl)c3)n2)n[nH]1", "note": "(stereo not given in full)", "Potency": "16.6 µM (active)"},
      {"molecule": "C=CCn1c(=O)c2cnc(Nc3ccc(N4CCN(C)CC4)cc3)nc2n1-c1cccc(C(C)(C)O)n1", "Potency": "0.742 µM (active)"},
      {"molecule": "NC(N)=NC(N)=NCCc1ccccc1", "viability (% of control)": "88.7% (inactive)"},
      {"molecule": "NC(=O)c1cnc(-c2ccc(C3(N)CCC3)cc2)c(-c2ccccc2)c1", "viability (% of control)": "92.3% (inactive)"},
      {"molecule": "COc1cccc(-c2cc(=O)c3ccccc3o2)c1N", "Potency": "14.8 µM (active)"},
      {"molecule": "c1cnc2cc3c(cc2n1)C1CNCC3C1", "viability (% of control)": "109% (inactive)"},
      {"molecule": "NC(=O)c1noc([C@H](CCCC2CCCCC2)CC(=O)NO)n1", "Potency": "3.72 µM (active)"},
      {"molecule": "CS(=O)c1ccc(-c2nc(-c3ccc(F)cc3)c(-c3ccncc3)[nH]2)cc1", "note": "(stereo not given)", "viability (% of control)": "88.2% (inactive)"},
      {"molecule": "O=S(=O)(O)CCS", "viability (% of control)": "109% (inactive)"},
      {"molecule": "Cn1c(=O)c2c(ncn2CC(O)CO)n(C)c1=O", "note": "(stereo not given)", "viability (% of control)": "109% (inactive)"},
      {"molecule": "COc1ccc2c(OCc3nnc4ccc(-c5ccccc5)nn34)ccnc2c1", "viability (% of control)": "117% (inactive)"},
      {"molecule": "O=S(=O)(O)c1ccc2cc(N=Nc3cc(S(=O)(=O)O)c4cccnc4c3O)ccc2c1", "viability (% of control)": "85.4% (inactive)"},
      {"molecule": "Cc1csc(NC(=O)c2sc3nc4c(c(C(F)(F)F)c3c2N)CCC4)n1", "viability (% of control)": "86.1% (inactive)"},
      {"molecule": "CCCCC(CC)COC(=O)C(C#N)=C(c1ccccc1)c1ccccc1", "note": "(stereo not given)", "viability (% of control)": "105% (inactive)"},
      {"molecule": "CC(=O)OCC(CCn1cnc2cnc(N)nc21)COC(C)=O", "viability (% of control)": "102% (inactive)"},
      {"molecule": "Nc1nc(-c2nn(Cc3ccccc3F)c3ncccc23)nc(N)c1N1CCOCC1", "viability (% of control)": "94.7% [at 15.6 µM] (inactive)"},
      {"molecule": "Cc1[nH]c(=O)c(C#N)cc1-c1ccncc1", "viability (% of control)": "98.2% (inactive)"},
      {"molecule": "COc1cc2c(cc1OC)C1CC(=O)C(CC(C)C)CN1CC2", "note": "(stereo not given)", "viability (% of control)": "97.1% (inactive)"},
      {"molecule": "CNc1nc(C)nc(N[C@H]2CCC[C@@H](C(=O)NCc3ccc(C#N)cc3C(F)(F)F)C2)n1", "viability (% of control)": "102% (inactive)"},
      {"molecule": "CNc1nc(Nc2cnn([C@H]3CCN(C4COC4)C[C@@H]3F)c2Cl)ncc1C(F)(F)F", "Potency": "16.6 µM (active)"}
    ]}
  ]
}
